According to PubChem BioAssay (Tox21):
Several values for one entry are separate records, joined by “and”; a condition that tells them apart may be missing. Identical values can stand only once. Activity calls are given as the source filed them. Entries that show only a call come without a potency. Unless noted, calls come from the whole dose curve; as a rule, active = well fitted curve in the direction sought with a large enough effect in the repeat runs; inconclusive = weak or mixed curves; inactive = no such curve, though single readings can be large; an effect the other way counts as inactive or inconclusive.

Columns and labels:
[1] = qHTS assay to identify small molecule antagonists of the glucocorticoid receptor (GR) signaling pathway - cell viability counter screen (AID 720693); note: nearly all actives have a fitted effect of over 55% in size; note: potency is the fitted concentration of half-maximal effect
[2] = qHTS assay for identifying genotoxic compounds that show differential cytotoxicity against isogenic chicken DT40 cell lines with known DNA damage response pathways - wild type cell line (AID 743012); note: nearly all actives have a fitted effect of over 60% in size; note: potency is the fitted concentration of half-maximal effect
Procedure, shortened: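 Viability by ATP luminescence (CellTiter-Glo, 30 min RT) after 40 h compound treatment at 37 C/5% CO2, using 300 parental DNA repair-proficient DT40 cells per well.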

[3] = qHTS assay for identifying genotoxic compounds that show differential cytotoxicity against isogenic chicken DT40 cell lines with known DNA damage response pathways - Rev3 mutant cell line (AID 743014); note: nearly all actives have a fitted effect of over 55% in size; note: potency is the fitted concentration of half-maximal effect
[4] = qHTS assay for identifying genotoxic compounds that show differential cytotoxicity against isogenic chicken DT40 cell lines with known DNA damage response pathways - Rad54/Ku70 mutant cell line (AID 743015); note: nearly all actives have a fitted effect of over 60% in size; note: potency is the fitted concentration of half-maximal effect
[5] = qHTS assay to identify small molecule antagonists of the androgen receptor (AR) signaling pathway using the MDA cell line - cell viability counter screen (AID 743041; note: nearly all actives have a fitted effect of over 45% in size; note: potency is the fitted concentration of half-maximal effect)
Procedure, shortened: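 qHTS viability read-out; MDA-kb2 AR-luc; R1881-stimulated; 16 h exposure at 37C, 0% CO2; CellTiter-Fluor, 30 min; fluorescence intensity.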

[6] = qHTS assay to identify small molecule antagonists of the thyroid receptor (TR) signaling pathway - cell viability counter screen (AID 743064); note: nearly all actives have a fitted effect of over 50% in size; note: potency is the fitted concentration of half-maximal effect
Procedure, shortened: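 In rat pituitary GH3.TRE-Luc reporter cells co-exposed to compound and 1 nM T3 for 23.5 h, cytotoxicity was assessed with CellTiter-Fluor in the same wells, read by fluorescence.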

[7] = test system: thyroid hormone receptor (rat, GH3 cells); test: qHTS assay to identify small molecule agonists of the thyroid receptor (TR) signaling pathway (AID 743066; calls by dose curve)
[8] = qHTS assay to identify small molecule antagonists of the estrogen receptor alpha (ER-alpha) signaling pathway - cell viability counter screen (AID 743074; calls by dose curve; note: nearly all actives have a fitted effect of over 45% in size; note: potency is the fitted concentration of half-maximal effect)
[9] = target: Estrogen receptor (Homo sapiens) (UniProt P03372); test: qHTS assay to identify small molecule agonists of the estrogen receptor alpha (ER-alpha) signaling pathway (AID 743075; calls by dose curve; note: potency is the fitted concentration of half-maximal effect)
Estrogen receptor (Homo sapiens), sequence (P03372 whole entry, looked up): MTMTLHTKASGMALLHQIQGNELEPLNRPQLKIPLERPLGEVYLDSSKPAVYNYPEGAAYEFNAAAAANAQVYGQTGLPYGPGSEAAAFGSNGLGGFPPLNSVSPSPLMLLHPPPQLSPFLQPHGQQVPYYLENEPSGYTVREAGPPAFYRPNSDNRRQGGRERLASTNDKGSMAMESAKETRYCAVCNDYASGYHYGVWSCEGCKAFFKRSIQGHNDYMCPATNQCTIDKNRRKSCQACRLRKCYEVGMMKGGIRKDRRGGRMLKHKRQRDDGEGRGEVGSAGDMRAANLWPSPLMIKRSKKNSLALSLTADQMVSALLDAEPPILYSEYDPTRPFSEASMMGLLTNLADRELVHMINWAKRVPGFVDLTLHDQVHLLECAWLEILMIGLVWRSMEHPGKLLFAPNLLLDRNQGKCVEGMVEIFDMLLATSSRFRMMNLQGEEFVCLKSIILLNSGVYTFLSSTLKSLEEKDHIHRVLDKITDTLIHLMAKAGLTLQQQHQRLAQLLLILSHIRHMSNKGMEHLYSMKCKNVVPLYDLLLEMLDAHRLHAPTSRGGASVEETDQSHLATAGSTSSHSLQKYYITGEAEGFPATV

[10] = target: Estrogen receptor (Homo sapiens) (UniProt P03372); test: qHTS assay to identify small molecule agonists of the estrogen receptor alpha (ER-alpha) signaling pathway using the BG1 cell line (AID 743079); conditions: BG1Luc4E2 cells, ERE-luciferase agonist, 22 h; activation: at 70.3 µM (top of the series); note: nearly all actives have a fitted effect of over 20% in size; note: potency is the fitted concentration of half-maximal effect
[11] = qHTS assay to identify small molecule antagonists of the estrogen receptor alpha (ER-alpha) signaling pathway using the BG1 cell line (AID 743080; calls by dose curve;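 note: BG1 cells stimulated with 17beta-estradiol alongside compound; nearly all actives have a fitted effect of over 25% in size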; note: potency is the fitted concentration of half-maximal effect); conditions: BG1Luc4E2 ERE-luciferase antagonist mode, luminescence; activity change, negative = inhibition: at 70.3 µM (top of the series)
Procedure, shortened: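 BG1-Luc-4E2 cells (endogenous full-length ER-alpha, 4xERE luciferase) hormone-starved 5 days in charcoal-stripped FBS, plated 4,000/well for 24 h, then compound plus 17beta-estradiol for 21.5 h at 37 C; ONE-Glo luminescence read.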

[12] = qHTS assay to identify small molecule antagonists of the estrogen receptor alpha (ER-alpha) signaling pathway using the BG1 cell line - cell viability counter screen (AID 743081);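 note: compound given together with 17beta-estradiol as the ER stimulus; nearly all actives have a fitted effect of over 45% in size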; note: potency is the fitted concentration of half-maximal effect
Aromatase (Homo sapiens) = Aromatase (Homo sapiens) (UniProt P11511); test: qHTS assay to identify aromatase inhibitors (AID 743083); note: nearly all actives have a fitted effect of over 55% in size; note: potency is the fitted concentration of half-maximal effect
Aromatase (Homo sapiens), sequence (P11511 whole entry, looked up): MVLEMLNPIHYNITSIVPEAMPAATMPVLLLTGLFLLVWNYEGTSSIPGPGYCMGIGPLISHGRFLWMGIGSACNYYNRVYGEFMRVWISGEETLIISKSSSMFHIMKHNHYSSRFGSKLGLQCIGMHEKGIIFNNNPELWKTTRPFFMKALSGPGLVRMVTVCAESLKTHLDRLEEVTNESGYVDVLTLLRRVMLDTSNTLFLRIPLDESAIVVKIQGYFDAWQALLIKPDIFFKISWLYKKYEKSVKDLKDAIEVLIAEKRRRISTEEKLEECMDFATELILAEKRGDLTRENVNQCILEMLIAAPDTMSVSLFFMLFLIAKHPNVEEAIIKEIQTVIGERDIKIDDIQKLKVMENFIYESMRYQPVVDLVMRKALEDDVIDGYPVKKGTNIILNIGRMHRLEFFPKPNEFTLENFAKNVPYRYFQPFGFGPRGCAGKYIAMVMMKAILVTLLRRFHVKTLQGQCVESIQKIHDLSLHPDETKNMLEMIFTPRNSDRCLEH

[13] = qHTS assay to identify aromatase inhibitors - cell viability counter screen (AID 743084);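 note: cells stimulated with testosterone during compound exposure; nearly all actives have a fitted effect of over 55% in size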; note: potency is the fitted concentration of half-maximal effect
[14] = qHTS assay to identify small molecule antagonists of the thyroid receptor (TR) signaling pathway (AID 743065); note: nearly all actives have a fitted effect of over 55% in size; note: potency is the fitted concentration of half-maximal effect
Procedure, shortened: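 GH3.TRE-Luc rat pituitary cells carrying two TR response elements driving luciferase were plated for 4 h, given compound plus 1 nM T3 (final), and incubated 23.5 h at 37 C. ONE-Glo luminescence measured reporter inhibition; CellTiter-Fluor fluorescence tracked cytotoxicity.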

[15] = target: Estrogen receptor (Homo sapiens) (UniProt P03372); test: qHTS assay to identify small molecule antagonists of the estrogen receptor alpha (ER-alpha) signaling pathway (AID 743069; active = well fitted curve in the direction sought with a large enough effect in the signal ratio in the repeat runs, not every such curve was filed as active; inconclusive = weak or mixed curves, or effect the other way; inactive = no such curve, though single readings can be large or run the other way; the % refers to the signal ratio; note: potency is the fitted concentration of half-maximal effect)
Procedure, shortened: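 Screening used a UAS-driven beta-lactamase reporter integrated into HEK293 cells expressing ER-alpha, stimulated with 17beta-estradiol alongside test compounds over 18 hr at 37C; signal came from LiveBLAzer B/G FRET fluorescence.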

[16] = qHTS assay to identify small molecule antagonists of the androgen receptor (AR) signaling pathway - cell viability counter screen (AID 743033; note: nearly all actives have a fitted effect of over 45% in size; note: potency is the fitted concentration of half-maximal effect)
[17] = target: Androgen receptor (Homo sapiens) (UniProt P10275); test: qHTS assay to identify small molecule agonists of the androgen receptor (AR) signaling pathway using the MDA cell line (AID 743040; note: nearly all actives have a fitted effect of over 20% in size)
Androgen receptor (Homo sapiens), sequence (P10275 whole entry, looked up): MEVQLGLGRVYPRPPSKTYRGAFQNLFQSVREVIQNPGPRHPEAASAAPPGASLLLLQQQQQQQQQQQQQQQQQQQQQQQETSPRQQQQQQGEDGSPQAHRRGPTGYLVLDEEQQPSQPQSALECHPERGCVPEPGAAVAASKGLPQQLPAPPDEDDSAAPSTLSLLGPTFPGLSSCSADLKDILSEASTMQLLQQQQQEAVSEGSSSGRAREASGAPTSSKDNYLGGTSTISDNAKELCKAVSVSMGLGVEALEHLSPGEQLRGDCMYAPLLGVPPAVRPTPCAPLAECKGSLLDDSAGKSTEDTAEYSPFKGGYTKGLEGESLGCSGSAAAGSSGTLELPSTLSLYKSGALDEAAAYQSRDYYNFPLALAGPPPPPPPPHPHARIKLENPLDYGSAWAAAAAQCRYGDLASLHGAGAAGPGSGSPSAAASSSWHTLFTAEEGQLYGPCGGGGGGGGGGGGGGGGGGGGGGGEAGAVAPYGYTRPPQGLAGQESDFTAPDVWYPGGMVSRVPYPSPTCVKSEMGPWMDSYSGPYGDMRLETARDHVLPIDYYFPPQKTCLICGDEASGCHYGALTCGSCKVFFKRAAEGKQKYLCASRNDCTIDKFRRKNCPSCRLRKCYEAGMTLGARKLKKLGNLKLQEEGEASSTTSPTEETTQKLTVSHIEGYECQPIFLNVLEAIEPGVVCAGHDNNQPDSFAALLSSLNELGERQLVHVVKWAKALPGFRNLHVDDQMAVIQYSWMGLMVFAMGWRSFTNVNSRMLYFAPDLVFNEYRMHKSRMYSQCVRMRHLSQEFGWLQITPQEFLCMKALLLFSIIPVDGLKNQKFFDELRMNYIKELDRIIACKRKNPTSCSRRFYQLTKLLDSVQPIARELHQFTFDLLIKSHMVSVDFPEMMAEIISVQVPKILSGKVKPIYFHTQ
Procedure, shortened: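 Agonist activity is measured as luciferase luminescence in human MDA-kb2 cells whose MMTV reporter responds to both AR and GR. Compounds in DMSO incubate 16 h at 37C, 0% CO2, and ONE-Glo is read after 30 min.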

[18] = target: Androgen receptor (Homo sapiens) (UniProt P10275); test: qHTS assay to identify small molecule antagonists of the androgen receptor (AR) signaling pathway (AID 743035; active = well fitted inhibition curve with a large enough effect in the signal ratio in the repeat runs, not every such curve was filed as active; inconclusive = weak or mixed curves, or effect the other way; inactive = no such curve, though single readings can be large or run the other way; the % refers to the signal ratio)
Procedure, shortened: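 Antagonist mode: AR-bla HEK293 cells co-treated with test compounds and agonist R1881 for 16 h at 37C, 5% CO2. Beta-lactamase activity read as FRET fluorescence after 2 h room-temperature substrate loading.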

[19] = target: Androgen receptor (Homo sapiens) (UniProt P10275); test: qHTS assay to identify small molecule antagonists of the androgen receptor (AR) signaling pathway using the MDA cell line (AID 743042; note: nearly all actives have a fitted effect of over 55% in size)
Procedure, shortened: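 MDA-kb2 cells (human breast carcinoma, stably carrying an MMTV-luciferase reporter responsive to AR and GR) were plated at 3,000 cells/well and preincubated 5 hr at 37C, then given compound plus R1881 agonist for 16 h. ONE-Glo luminescence was read.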

c1ccc(Nc2cccc3ccccc23)cc1
Potency [1]: 44.2 µM (active)
Potency [2]: 69.5 µM (active)
Potency [3]: 61.9 µM (active) and 61.1 µM (active)
Potency [4]: 55.2 µM (active) and 61.1 µM (active)
Potency [5]: inactive
Potency [6]: 69.5 µM (active)
Potency [7]: inactive
Potency [8]: inactive
Potency [9]: 44.2 µM [inconclusive] (active) and 17.4 µM [activator] (active)
Potency [10]: 13.9 µM (active) and 9.69 µM (active)
Potency [11]: inactive
Potency [12]: inactive
Potency (Aromatase (Homo sapiens)): 43.8 µM (active) and 61.1 µM (active)
Potency [13]: 39.1 µM (active)

CCN(CC)CCCN(c1ccccc1)C1Cc2ccccc2C1
Potency [1]: 23.9 µM (active)
Potency [2]: 0.531 µM (active)
Potency [3]: 0.944 µM (active)
Potency [4]: 1.5 µM (active)
Potency [5]: 11.9 µM (active)
Potency [6]: 2.98 µM (active)
Potency [8]: 19 µM (active)
Potency [9]: inactive
Potency [12]: 29.8 µM (active)
Potency (Aromatase (Homo sapiens)): 26.6 µM (active)
Potency [13]: 29.8 µM (active)

C[C@@]12C(=O)OC(=O)[C@]1(C)C1CCC2O1
Potency [1]: 1.29 µM (active)
Potency [2]: inactive
Potency [3]: inactive
Potency [4]: inactive
Potency [5]: 3.35 µM (active)
Potency [6]: 2.27 µM (active)
Potency [14]: 2.02 µM (active)
Potency [7]: inactive
Potency [15]: 4.06 µM [inconclusive] (active)
Potency [9]: inactive
Potency [13]: 3.59 µM (active)

Cc1c(C)n(Cc2ccccc2)c2ccc(C(=O)OCCN(C)C)cc12
Potency [1]: inactive
Potency [2]: 3.76 µM (active)
Potency [3]: 3.76 µM (active)
Potency [4]: 6.68 µM (active)
Potency [6]: 7.5 µM (active)
Potency [14]: 10.6 µM (active)
Potency [12]: inactive
Potency (Aromatase (Homo sapiens)): inactive
Potency [13]: inactive

CC(C)c1ccc(O)c(C(C)C)c1
Potency [1]: inactive
Potency [2]: 54.5 µM (active)
Potency [3]: 54.5 µM (active)
Potency [4]: 48.6 µM (active)
Potency [16]: 49 µM (active)
Potency [5]: inactive
Potency [7]: inactive
Potency [15]: inactive
Potency [9]: inactive
Potency [10]: inactive
Potency [11]: 54.5 µM (active)
Potency [12]: inactive

CCCCCCCCCCCCCCNCCO
Potency [1]: inactive
Potency [3]: 21.1 µM (active)
Potency [4]: 11.9 µM (active)
Potency [16]: inactive
Potency [5]: inactive
Potency [6]: inactive
Potency [7]: inactive
Potency [15]: inactive
Potency [8]: inactive
Potency [9]: inactive
Potency [10]: 188 nM (active)
Potency [12]: inactive
Potency (Aromatase (Homo sapiens)): inactive
Potency [13]: inactive

C=C(C)C(=O)OCCC[Si](Cl)(Cl)Cl
Potency [1]: inactive
Potency [3]: inactive
Potency [4]: inactive
Potency [16]: inactive
Potency [5]: inactive
Potency [6]: inactive
Potency [8]: inactive
Potency [12]: inactive
Potency (Aromatase (Homo sapiens)): inactive
Potency [13]: inactive

[O]=[Zr]
Potency [1]: inactive
Potency [3]: inactive
Potency [4]: inactive
Potency [16]: inactive
Potency [5]: inactive
Potency [6]: inactive
Potency [7]: inactive
Potency [8]: inactive
Potency [12]: inactive
Potency (Aromatase (Homo sapiens)): inactive
Potency [13]: inactive

Cc1oc(-c2ccccc2)nc1CCOc1ccc(C[C@H](Nc2ccccc2C(=O)c2ccccc2)C(=O)O)cc1
Potency [1]: 38.9 µM (active)
Potency [3]: 61.1 µM (active)
Potency [4]: 54.5 µM (active)
Potency [16]: inactive
Potency [17]: inactive
Potency [5]: 61.1 µM (active)
Potency [6]: 27.3 µM (active)
Potency [14]: 54.5 µM (active)
Potency [9]: inactive
Potency [11]: inactive
Potency [13]: 54.5 µM (active)

O=C(O)c1cccc(Cl)n1
Potency [1]: inactive
Potency [3]: 61.1 µM (active)
Potency [4]: 61.1 µM (active)
Potency [16]: inactive
Potency [18]: inactive
Potency [17]: inactive
Potency [5]: inactive
Potency [19]: inactive
Potency [6]: inactive
Potency [14]: inactive
Potency [7]: inactive
Potency [15]: inactive
Potency [8]: inactive
Potency [9]: inactive
Potency [10]: inactive
Potency [11]: inactive
Potency [12]: inactive
Potency (Aromatase (Homo sapiens)): inactive
Potency [13]: inactive

O=C(Oc1ccccc1)c1cccc(C(=O)Oc2ccccc2)c1
Potency [1]: inactive
Potency [3]: 72.3 µM (active)
Potency [4]: 67 µM (active)
Potency [16]: inactive
Potency [17]: inactive
Potency [5]: inactive
Potency [19]: inactive
Potency [14]: inactive
Potency [7]: inactive
Potency (Aromatase (Homo sapiens)): inactive

CCC(C)(C)c1cc(O)c(C(C)(C)CC)cc1O
Potency [1]: inactive
Potency [3]: 21.7 µM (active)
Potency [4]: 17.2 µM (active)
Potency [16]: inactive
Potency [17]: inactive
Potency [5]: inactive
Potency [19]: inactive
Potency [6]: inactive
Potency [7]: inactive
Potency [9]: inactive
Potency [10]: inactive
activity change, negative = inhibition [11]: 6.54% (active)
Potency [12]: inactive
Potency (Aromatase (Homo sapiens)): 24.3 µM (active)

CCCCC(CC)COC(=O)c1ccc(O)cc1 (stereo not drawn)
Potency [1]: 43.5 µM (active)
Potency [3]: 43.1 µM (active) and 48.6 µM (active)
Potency [4]: 48.6 µM (active)
Potency [16]: inactive
Potency [5]: inactive
Potency [7]: inactive
Potency [8]: 54.7 µM (active)
Potency [12]: inactive
Potency (Aromatase (Homo sapiens)): 15.3 µM (active) and 19.3 µM (active)
Potency [13]: 27.2 µM (active)

CNC(=S)NN
Potency [1]: inactive
Potency [3]: 7.7 µM (active)
Potency [4]: 7.7 µM (active)
Potency [16]: 3.89 µM (active)
Potency [5]: 48.6 µM (active)
Potency [7]: inactive
Potency [8]: inactive
Potency [9]: inactive
Potency [12]: inactive
Potency (Aromatase (Homo sapiens)): 61.1 µM (active)

Oc1ccc(-c2ccc(O)cc2)cc1
Potency [1]: inactive
Potency [3]: 17.3 µM (active)
Potency [4]: 24.5 µM (active)
Potency [16]: inactive
Potency [5]: inactive
Potency [6]: inactive
Potency [14]: inactive
Potency [7]: inactive
Potency [12]: inactive
Potency (Aromatase (Homo sapiens)): inactive
Potency [13]: inactive

O=C(O)CCn1c2c(c3ccccc31)C[C@H](NS(=O)(=O)c1ccc(F)cc1)CC2
Potency [1]: inactive
Potency [3]: inactive
Potency [4]: inactive
Potency [16]: inactive
Potency [5]: inactive
Potency [6]: inactive
Potency [14]: inactive
Potency [7]: inactive
Potency [8]: inactive
Potency (Aromatase (Homo sapiens)): inactive
Potency [13]: inactive
